According to PubChem BioAssay (NCI):
“And” between values parts separate entries of the source, which are not always exact repeats. Equal entries are not always repeated. The panel holds about 79,000 compounds, 15% with a hit somewhere; the sample as a whole holds those more often. Cut-off read from the data, not from the text of the source: active = growth inhibition above about 70%; inactive = the rest.

How the values were obtained:
[1] = NCI Yeast Anticancer Drug Screen. Data for the rad50 strain (AID 155);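 note: 0% = growth of vehicle-only cultures of the same strain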; conditions: S. cerevisiae rad50 strain growth inhibition, stronger effect = higher value; at 50.0 µM unless noted
Outline: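 Inhibition values express reduced yeast growth in compound-treated cultures relative to vehicle-treated controls.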

[2] = NCI Yeast Anticancer Drug Screen. Data for the mec2-1 strain (AID 157); conditions: S. cerevisiae mec2-1 strain, stronger effect = higher value; at 50.0 µM unless noted
Outline: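 mec2-1 yeast strain, carrying an alteration in DNA damage repair or cell cycle control, was exposed to compounds; growth inhibition was measured relative to vehicle-treated controls.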

[3] = NCI Yeast Anticancer Drug Screen. Data for the sgs1 mgt1 strain (AID 161);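 note: 0% = growth of cultures given vehicle only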; conditions: S. cerevisiae sgs1 mgt1 strain, stronger effect = higher value; at 50.0 µM unless noted
Outline: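 Growth of a repair-deficient yeast mutant was monitored after compound treatment and expressed as inhibition relative to vehicle-treated cultures.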

[4] = NCI Yeast Anticancer Drug Screen. Data for the cln2 rad14 strain (AID 165);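 note: 0% = growth equal to vehicle treated cultures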; conditions: S. cerevisiae cln2 rad14 strain, stronger effect = higher value; at 50.0 µM unless noted
Outline: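 Yeast carrying cln2 and rad14 alterations (cell cycle control and DNA damage repair) were exposed to compounds. Growth inhibition was measured against vehicle-treated controls.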

[5] = NCI Yeast Anticancer Drug Screen. Data for the bub3 strain (AID 167); conditions: S. cerevisiae bub3 mutant strain, stronger effect = higher value; at 50.0 µM unless noted
Outline: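 Steps: expose the mutant yeast strain to compound; grow alongside vehicle-treated cultures; measure growth; express inhibition against the vehicle cultures.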

[6] = NCI Yeast Anticancer Drug Screen. Data for the mlh1 rad18 strain (AID 175); conditions: S. cerevisiae mlh1 rad18 strain growth inhibition, stronger effect = higher value; at 50.0 µM unless noted
Outline: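 Growth inhibition of the yeast strain was measured after compound exposure and expressed relative to vehicle-treated controls. The strain carries defined defects in DNA damage repair.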

Measured: growth inhibition

CCC[n+]1nc2ccccc2c(=Nc2ccccc2[N+](=O)[O-])[n-]1
inactive: [1] 8.65% | [2] 8.75% | [3] 2.75% | [4] 7.8% | [5] 12.3% | [6] 2.45%

O=C(CC(=O)C(F)(F)F)c1ccccc1.O=C(CC(=O)C(F)(F)F)c1ccccc1.[Mn]
inactive: [1] -1.85% | [2] -0.35% | [3] 19.2% | [4] -13.7% | [5] 3.6% | [6] 18.5%

C=CC(C)(C)c1c(OC)cc(-c2ccccc2)oc1=O
inactive: [1] -7.65% | [2] -34.4% | [3] 29.6% | [4] -23% | [5] 20.6% | [6] -9.9%

O=[N+]([O-])c1ccc(NN=C2CCCCC2)c([N+](=O)[O-])c1
inactive: [1] 9.1% | [2] -18.2% | [3] 1.8% | [4] -39.6% | [5] 2.7% | [6] 30.6%

NC(N)=NS(=O)(=O)c1ccc(NCc2c3ccccc3nc3ccccc23)cc1
inactive: [1] 41.2% | [2] 26.9% | [3] 38.4% | [4] 6.75% | [5] 46.5% | [6] 38.1%

Cc1ccc(NC(=O)C2CCCCC2)cc1
inactive: [1] 5.85% | [2] 3.3% | [3] -6.6% | [4] 10.6% | [5] -6.25% | [6] -1.6%

O=C1Nc2cc(Br)ccc2C1=O
inactive: [1] 7.5% | [2] 23.1% | [3] 2% | [4] 11.8% | [5] 10.4% | [6] 15.2%

O=C(O)CCC(=O)CCC(=O)O
inactive: [1] 13.7% | [2] -8.85% | [3] 3.6% | [4] 2% | [5] -14.6% | [6] 7.2%

CN(C)CC(C(=O)/C=C/c1ccccc1)C(C)(C)C (centres undefined)
inactive: [1] -10.4% | [2] -21.9% | [3] -16.2% | [4] 11.6% | [5] -11% | [6] -38.3%

NC1N=Nc2ccccc21 (centres undefined)
inactive: [1] 0.05% | [2] -5.95% | [3] 13.3% | [4] 4.3% | [5] -1.6% | [6] 41.3%

CC(=O)Nc1cc(Cl)ccc1[N+](=O)[O-]
inactive: [1] 8.95% | [2] 9.35% | [3] 27.9% | [4] 1.25% | [5] 17.4% | [6] 5.95%

Cc1ccc(NC(=O)N(C)C)c(C)c1
inactive: [1] -36.7% | [2] -37% | [3] -4.9% | [4] 12% | [5] 16.4% | [6] -9.75%

COc1ccc(C(=O)CCC(=O)O)c(O)c1
inactive: [1] -3.25% | [2] 1.35% | [3] -12.6% | [4] -11.1% | [5] -4.15% | [6] -11.3%

CCN(CC)C(=O)Oc1cccc(NC(=O)OC)c1
inactive: [1] 16% | [2] 47.2% | [3] 29.4% | [4] 16.1% | [5] 49.2% | [6] 33.4%

CCOC(=O)C(=CN1CCNC1=S)C(=O)OCC
inactive: [1] -30.6% | [2] -33.6% | [3] -25.6% | [4] -1.6% | [5] -15.8% | [6] -3.85%

OCC1OC(n2cnc3c(/C=C(/O)c4ccccc4)ncnc32)C(O)C1O (centres undefined)
inactive: [1] -32.6% | [2] -27% | [3] 0.35% | [4] -13.5% | [5] -27.1% | [6] 5.35%

CC(=O)OCC1OC(n2c(-c3ccccc3)c(N=Nc3ccc(C)cc3)c(C)c(C#N)c2=S)C(OC(C)=O)C(OC(C)=O)C1OC(C)=O (centres undefined)
inactive: [1] -22.6% | [2] -25.1% | [3] -22.9% | [4] 4.05% | [5] -4.9% | [6] 1.1%

OCCCCC1CCCc2ccccc21 (centres undefined)
inactive: [1] 17.3% | [2] 16.1% | [3] 3.15% | [4] -4.55% | [5] -1.85% | [6] -3.45%

COc1ccc(-c2nnc(N)s2)cc1OC
inactive: [1] 16.4% | [2] 2.7% | [3] 2.8% | [4] -1.6% | [5] -7.05% | [6] 6.35%

CN(C)Cc1ccccc1CC1(O)CCCC1
inactive: [1] 19.6% | [2] -2.75% | [3] -4.3% | [4] -10.1% | [5] 0.3% | [6] -12.5%

Cc1ccc(Nc2nc(N)nc3c2ncn3C2OC(CO)C(O)C2O)cc1 (centres undefined)
inactive: [1] 25.8% | [2] 2.6% | [3] 7.85% | [4] -3.75% | [5] 18.6% | [6] 7.35%

CN(C)CCN(C)C(=O)C1CCCN1C(=O)OCc1ccccc1 (centres undefined)
inactive: [1] -44.6% | [2] -56% | [3] -53.8% | [4] 9.3% | [5] -37.6% | [6] -46.8%

CCOC(=O)C(C#N)=C(C)C
inactive: [1] -12.6% and 26.9% | [2] 7.8% and 2.75% | [3] -2.55% and 17% | [4] -19.1% and -1.1% | [5] 0.65% and -13.8% | [6] 20.4% and 17.1%

CC(C)(C)c1ccc(C(C)(C)C)c(N2C(=O)c3ccc4c5ccc6c7c(ccc(c8ccc(c3c48)C2=O)c75)C(=O)N(c2cc(C(C)(C)C)ccc2C(C)(C)C)C6=O)c1
inactive: [1] -15.2% | [2] -7.9% | [3] -4.25% | [4] -6.2% | [5] -11.9% | [6] -6.8%

CC(Sc1nc(N)nc2nc[nH]c12)C(=O)O (centres undefined)
inactive: [1] -15.2% | [2] -3.55% | [3] -11.3% | [4] -23.6% | [5] 4.15% | [6] 11%

O=C1CCC(c2nc3ccccc3[nH]2)N1Cc1ccccc1 (centres undefined)
inactive: [1] 13.9% | [2] 2.3% | [3] 18.1% | [4] 4.35% | [5] 6.4% | [6] 18.9%

COc1ccc2cc1Oc1ccc(cc1)C[C@H]1c3cc(c(OC)cc3CCN1C)Oc1c(OC)c(OC)cc3c1[C@H](C2)N(C)CC3
inactive: [1] 27.1% and 23.9% | [2] 12.3% and -23.1% | [3] -15.9% and 5.7% | [4] -26.3% and 4.5% | [5] -6.4% and 19.7% | [6] -31.4% and -38.9%

O=C1CSC2=NCCN12
inactive: [1] 14.8% and 22.8% | [2] -3.6% and -15.3% | [3] -5.25% and 6.8% | [4] 1.5% and 3.2% | [5] 1.55% and -11.9% | [6] 21.3% and 18.8%

Nc1nc2c(ncn2-c2ccc(Br)cc2)c(=O)[nH]1
inactive: [1] 15.2% | [2] -1.6% | [3] 20.9% | [4] 32.1% | [5] -4.8% | [6] 59.8%

CCN(CC)CCN(C(=O)C(C)(C)C)c1ccccc1N
inactive: [1] -30.8% | [2] -27.9% | [3] -17.1% | [4] -18.6% | [5] -19.1% | [6] -4%

O=C1c2ccccc2C(=O)N1c1ccc(Cc2ccc(N3C(=O)c4ccccc4C3=O)cc2)cc1
inactive: [1] -11.7% | [2] 10.1% | [3] -2.6% | [4] 42.9% | [5] -0.2% | [6] 14.7%

OC1COC(OCc2ccccc2)C(O)C1O (centres undefined)
inactive: [1] -16.4% and -2.85% | [2] -25.7% and -19.6% | [3] -18.1% and -11.5% | [4] -18.2% and -46.3% | [5] 2.25% and 6% | [6] -3.4% and -12.2%

CCCCOC(=O)COCC(=O)OC(C)C(=O)OCCCC (centres undefined)
inactive: [1] -20.9% | [2] 13.1% | [3] 6.55% | [4] -22.1% | [5] 20% | [6] 4.1%

CSc1nc(N)cc(=O)n1C
inactive: [1] -16.1% | [2] -11.2% | [3] -23.9% | [4] -53.1% | [5] -9.05% | [6] 14.2%

Cc1ccc(NC(=O)CC/C(CC(=O)c2ccc(F)cc2)=N\NC(=O)C(=O)NN)cc1C
inactive: [1] -11.3% | [2] -5.2% | [3] -9.55% | [4] -3.3% | [5] -1.7% | [6] -1.25%

C[N+]1(CCC(=O)c2ccccc2)CCOCC1
inactive: [1] 42% | [2] 9.85% | [3] 28.4% | [4] 20.8% | [5] 13.5% | [6] 19.9%

CCc1nc(N)nc(N)c1-c1ccc(NC2CCCCC2)c([N+](=O)[O-])c1
inactive: [1] 10.3% | [2] 14.2% | [3] 16.1% | [4] 17.9% | [5] -6.05% | [6] 27.1%

CCOC(=O)CCN(CCC(=O)OCC)N(C)C
inactive: [1] 2.55% | [2] -6.45% | [3] -4.6% | [4] -8.85% | [5] 5.8% | [6] 2.8%

Nc1c(I)cc(I)c(C(=O)O)c1I
inactive: [1] -44% | [2] -31.9% | [3] -17% | [4] -14.8% | [5] -25.4% | [6] -39.1%
